From PubChem BioAssay (NCI)
This is part of a sample that, as a whole, favours compounds with a hit. Of some 83,000 tested, about 20% had one in any assay.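 Each cell line was grown in a 96-well plate and treated with one concentration of compound for 48 hours. Values below 10 were considered active.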 Values without a mark were called inactive. Activity calls are given as the source filed them.

Legend:
Assay in all cases: NCI-60 one-dose screen, 48 h (100 = growth as untreated, 0 = no growth, -100 = all killed)
Conditions in all cases: 10 µM unless noted
DU-145 prostate = test system: DU-145 prostate
K-562 leukemia = test system: K-562 leukemia
MDA-MB-231 breast = test system: MDA-MB-231 breast
RXF 393 renal = test system: RXF 393 renal
SF-268 CNS = test system: SF-268 CNS
SF-295 CNS = test system: SF-295 CNS
SF-539 CNS = test system: SF-539 CNS
UACC-257 melanoma = test system: UACC-257 melanoma
M14 melanoma = test system: M14 melanoma
HCT-15 colon = test system: HCT-15 colon
HT29 colon = test system: HT29 colon
SNB-75 CNS = test system: SNB-75 CNS
SNB-19 CNS = test system: SNB-19 CNS
U251 CNS = test system: U251 CNS
PC-3 prostate = test system: PC-3 prostate
SK-MEL-5 melanoma = test system: SK-MEL-5 melanoma
UACC-62 melanoma = test system: UACC-62 melanoma
LOX IMVI melanoma = test system: LOX IMVI melanoma
SK-MEL-28 melanoma = test system: SK-MEL-28 melanoma
MALME-3M melanoma = test system: MALME-3M melanoma

| Structure (SMILES) | growth (DU-145 prostate) | growth (K-562 leukemia) | growth (MDA-MB-231 breast) | growth (RXF 393 renal) | growth (SF-268 CNS) | growth (SF-295 CNS) | growth (SF-539 CNS) | growth (UACC-257 melanoma) | growth (M14 melanoma) | growth (HCT-15 colon) | growth (HT29 colon) | growth (SNB-75 CNS) | growth (SNB-19 CNS) | growth (U251 CNS) | growth (PC-3 prostate) | growth (SK-MEL-5 melanoma) | growth (UACC-62 melanoma) | growth (LOX IMVI melanoma) | growth (SK-MEL-28 melanoma) | growth (MALME-3M melanoma) |
| --- | --- | --- | --- | --- | --- | --- | --- | --- | --- | --- | --- | --- | --- | --- | --- | --- | --- | --- | --- | --- |
| Cn1c(=O)c2[nH]c(=S)n(Cc3ccccc3)c2n(C)c1=O | 105% | 84.6% | 101% | 120% | 95.8% | 118% | 93.8% | 90.4% | 99.7% | 102% | 111% | 84.9% | 99.1% | 110% | 98.2% | 102% | 91.8% | 88.1% | 122% |  |
| CC1C(C)N(C(=O)CCl)c2ccccc2N1C(=O)CCl (centres undefined) | -94.9% (active) | -0.205% (active) | -53.8% (active) | -53.9% (active) | -77.9% (active) | -66.7% (active) | -94.8% (active) | -70.3% (active) | -81.8% (active) | -83.4% (active) | -73.5% (active) | -99.4% (active) | 8.21% (active) | -93.4% (active) | -36.6% (active) | -70.4% (active) | -76.8% (active) | -81.2% (active) | -45.9% (active) |  |
| N#CC1c2ccccc2C=CN1C(=O)N(c1ccccc1)c1ccccc1 (centres undefined) | 42.9% | 5.35% (active) | 70.6% | 2.13% (active) | 79.6% | 67.7% | 109% | -1.11% (active) | 42.5% |  | 57.2% | 68.6% | 98.5% | 57.4% | 60% | 65.4% | 61.2% | 35.6% | 67% |  |
| COC(=O)[C@H]1[C@H]2C[C@@H]3c4[nH]c5cc(OC)ccc5c4CCN3C[C@H]2C[C@@H](OC(=O)/C=C/c2cc(OC)c(OC)c(OC)c2)[C@@H]1OC | 40.8% | -2.87% (active) | 65.1% | 61% | 68.6% | 14.6% | 71.8% | 85% | 71.5% | 39.9% | -66.1% (active) | 47.2% | 49.9% | 17.4% | 44.6% |  | 87.4% | 26.8% | 109% |  |
| CCSCC1CC(O)(c2ccccc2)C(c2ccccc2)C(c2ccc(Cl)cc2)O1 (centres undefined) | 18.2% |  | -26% (active) | -30.9% (active) | 17.3% | -54.1% (active) | -16.4% (active) | -11.5% (active) | 14.3% | 7.75% (active) | 13.5% | 59.4% | 28.5% | 5.12% (active) | 4.66% (active) | -94.8% (active) | 0.0955% (active) | -85.2% (active) | -18.7% (active) | -34.7% (active) |
| COC(=O)C1(NC(=O)CNC(=O)OCc2ccccc2)CCCC1 | 114% | 98.7% | 95.8% | 105% | 114% | 117% | 99.4% | 106% | 105% | 103% | 108% | 88.4% | 96.5% | 105% | 103% | 100% | 92.3% | 97.3% | 102% |  |
| O=Nc1c2cccnc2n2nnc3ccc(Cl)cc3c12 | -10.6% (active) |  | 13.9% |  | 48.7% | 90.3% | 91.4% | 28.6% | 81.5% | 24.5% | 8.1% (active) | 63.4% | 89.8% | 50.6% | -26.9% (active) | 96.2% | 73.5% | 26.6% | 28.3% | 23.7% |
| Nc1ccc2c(c1)Cc1cc(Cl)c(Cl)cc1-2 | 59.9% | 67.4% | 52.5% | 50.7% | 74% | 50.1% | 74.2% | 77% | -9.59% (active) | 51.5% | 93.1% | 84% | 46.2% | 34.6% | 68.5% | 43.4% | 63.4% | 76.1% | 78.6% |  |
| COc1ccc(/C=C/C(=O)c2cccc(NS(C)(=O)=O)c2)cc1 | 42.6% |  | 80.5% |  | 82% | 92.1% | 94.7% |  | 97.3% | 67.5% | 49.1% | 68.6% | 87.9% | 37.6% |  | 90.4% | 76% | 75% | 110% | 112% |
| O=C1N=C(N2CCOCC2)S/C1=C\c1cn(-c2ccccc2)nc1-c1ccccc1 | 69.9% | 92.9% | 52.7% | 51.8% | 74.8% | 48.4% | 28.4% | 81.9% | 83.5% | 89.4% | 80.5% | -30.2% (active) | 72.1% | 66.1% | 90.4% | 66.4% | 77.8% | 76% | 72% |  |
| C[C@]12CC[C@H](O)CC1=CC[C@@H]1[C@@H]2CC[C@]2(C)C(c3cccnc3)=CC[C@@H]12 | 90.6% |  | 85.1% |  | 79.5% | 42% | 31.8% |  | 71% | 56.8% | 24% | 52.4% | 72.7% | 67% |  | 25.9% | 53.2% | 74.5% | 33.8% | 70.8% |
| CN1CCN(CCCCCN=c2cc3c(=O)n(CCCCCN4CCN(C)CC4)c(=O)c4c(NCCCCCN5CCN(C)CC5)cc5c(O)n(CCCCCN6CCN(C)CC6)c(=O)c2c5c4-3)CC1 | 0.918% (active) | 8.94% (active) | -34% (active) | 64.4% | -2.31% (active) | 36.4% | 10.4% | -11.4% (active) | 81.8% | 107% |  | -8.4% (active) | 3.84% (active) | 2.35% (active) | 12.6% | 44.3% | 21.9% |  | -34.8% (active) |  |
| CN(C)CCC(=O)Nc1ccc(-n2cc(-c3cccc(NC(=S)Nc4cccc(-c5cn(-c6ccc(NC(=O)CCN(C)C)cc6)nn5)c4)c3)nn2)cc1 | 115% | 18.6% | 107% | 135% | 98.6% | 65.3% | 97.6% | 117% | 112% | 92.5% | 28.4% | 119% | 106% | 70.9% | 89% | 97.2% | 114% |  | 133% |  |
| CC(=O)O[C@H]1CC[C@@]2(C)C(=CC[C@@H]3[C@@H]2CC[C@]2(C)C(c4cccnc4)=CC[C@@H]32)C1 | 94.9% |  | 86.3% |  | 76.4% | 43.3% | 28.7% |  | 72.7% | 51.4% | 22.1% | 51% | 72.3% | 53% |  | 20.9% | 44.1% | 63.4% | 44.4% | 72.6% |
| Cn1c(N2N=C(c3ccc(Cl)cc3)CC2c2ccccc2)nc(-c2ccccc2)c(C#N)c1=O (centres undefined) | 89.4% |  | 58.6% | 96.4% | 57.9% | 85.4% | 103% |  | 90% | 80% | 79.3% | 91.4% | 88.8% |  | 49.7% | 54.7% | 58.9% | 70.9% | 94.5% | 97.6% |
| O=C(Nc1nc2ccc(OC(F)(F)F)cc2s1)c1ccc(F)cc1 |  | 9.01% (active) | 27.1% | 48.5% | 8.27% (active) | 4% (active) | 21.5% | 22.3% | 37.3% | 12% | 15.7% | 73.7% | 12.3% | 6.58% (active) | 12.4% | -7.36% (active) | 7.77% (active) |  | 33.5% | 10.9% |
| O=C(Nc1ccc(Cl)cc1)Nc1nc2ccc(OC(F)(F)F)cc2o1 |  | 60.7% | 109% | 78.9% | 123% | 70.1% | 104% | 114% |  | 77.5% | 84.7% | 97% | 93.2% | 83.1% | 44.7% | 90.8% | 82.9% | 103% | 108% | 128% |
